Test results taken from PubChem BioAssay (NCATS).
Results filed as inconclusive are left out. Calls of active or inactive are those of the source. Unless noted, calls come from the whole dose curve; as a rule, active = well fitted curve in the direction sought with a large enough effect; inconclusive = small, poorly fitted or top-dose-only effect, or another doubt; inactive = no such curve, though single readings can be large; an effect the other way counts as inactive or inconclusive.

What was measured:
[1] = qHTS for Inhibitors of Plasmodium falciparum (DD2) proliferation (AID 504314);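 note: parasite DNA measured by SYBR Green fluorescence after red cell lysis; plate controls were DMSO vehicle for no effect and artemisinin wells for full effect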
How it was run: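 Parasite proliferation measured as SYBR Green signal from Plasmodium DNA, mature erythrocytes lacking DNA. 72 h incubation, 37C; activity scaled between vehicle and 0.29 uM artemisinin, with correction from vehicle-only plates.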

[2] = qHTS for Inhibitors of Plasmodium falciparum (GB4) proliferation (AID 504315);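 note: 0% = DMSO vehicle and -100% = 0.29 µM artemisinin control; nearly all actives have a fitted effect of over 50% in size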
How it was run: (§1)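 Parasite growth measured as SYBR Green DNA fluorescence (ex 485, em 535 nm) after overnight lysis following 72 h culture at 37 °C, 0.3% parasitemia, 2.5% hematocrit. Values normalized against DMSO and 0.29 uM artemisinin controls, with plate-stack correction.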

[3] = qHTS for Inhibitors of Plasmodium falciparum (7G8) proliferation (AID 504316);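 note: series mostly up to about 6.7 µM; 0% = DMSO vehicle and -100% = 0.29 µM artemisinin full kill; nearly all actives have a fitted effect of over 65% in size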
How it was run: as §1

[4] = qHTS for Inhibitors of Plasmodium falciparum (HB3) proliferation (AID 504318);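 note: 0% = DMSO vehicle and -100% = artemisinin control; nearly all actives have a fitted effect of over 60% in size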
How it was run: as §1

[5] = qHTS for Inhibitors of Plasmodium falciparum (CP250) proliferation (AID 504320);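 note: plate controls were DMSO vehicle for no effect and 0.29 µM artemisinin control for full effect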
How it was run: as §1

[6] = target: Atrial natriuretic peptide receptor 1 (Homo sapiens) (UniProt P16066); experiment: Natriuretic polypeptide receptor (hNpr1) antagonism - Pilot CMLD screen (AID 1347052; calls by dose curve;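 note: HEK293 cells with hNpr1 stimulated by hNppA peptide at 0.1 nM; cGMP level read as GloSensor luciferase luminescence after agonist stimulation; series mostly up to about 9.2 µM; % is set by controls: 0 for no effect and ±100 for the full control effect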)
Atrial natriuretic peptide receptor 1 (Homo sapiens), sequence (P16066 whole entry, looked up): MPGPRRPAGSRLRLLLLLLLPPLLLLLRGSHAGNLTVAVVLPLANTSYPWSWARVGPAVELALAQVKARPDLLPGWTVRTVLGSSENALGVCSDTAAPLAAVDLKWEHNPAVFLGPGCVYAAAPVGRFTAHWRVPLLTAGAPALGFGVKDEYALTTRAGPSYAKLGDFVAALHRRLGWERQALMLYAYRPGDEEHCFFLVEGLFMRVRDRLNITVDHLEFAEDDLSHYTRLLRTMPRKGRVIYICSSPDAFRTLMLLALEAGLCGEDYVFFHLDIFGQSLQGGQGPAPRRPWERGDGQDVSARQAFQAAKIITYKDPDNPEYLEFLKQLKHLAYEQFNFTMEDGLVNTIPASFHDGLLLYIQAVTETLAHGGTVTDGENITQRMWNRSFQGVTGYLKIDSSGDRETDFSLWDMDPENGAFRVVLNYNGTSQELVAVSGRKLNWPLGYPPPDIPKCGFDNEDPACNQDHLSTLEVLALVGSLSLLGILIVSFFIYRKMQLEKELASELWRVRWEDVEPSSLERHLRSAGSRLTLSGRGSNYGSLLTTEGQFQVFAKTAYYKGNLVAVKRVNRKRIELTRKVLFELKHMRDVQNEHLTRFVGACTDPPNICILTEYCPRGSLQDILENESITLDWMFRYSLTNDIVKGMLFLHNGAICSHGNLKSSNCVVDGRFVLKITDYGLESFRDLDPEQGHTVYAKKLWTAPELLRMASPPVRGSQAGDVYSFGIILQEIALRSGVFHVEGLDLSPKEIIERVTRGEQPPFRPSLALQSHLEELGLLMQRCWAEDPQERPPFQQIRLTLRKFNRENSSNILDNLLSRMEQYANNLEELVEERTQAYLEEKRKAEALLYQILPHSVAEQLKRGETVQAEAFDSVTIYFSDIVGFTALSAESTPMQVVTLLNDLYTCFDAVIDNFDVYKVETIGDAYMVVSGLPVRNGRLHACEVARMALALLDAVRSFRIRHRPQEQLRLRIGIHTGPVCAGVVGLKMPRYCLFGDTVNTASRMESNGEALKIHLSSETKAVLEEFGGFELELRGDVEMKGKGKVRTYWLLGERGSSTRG

O=C1[C@H]2[C@@H]3[C@@H](O)[C@H](O)CC(=NOCc4ccccc4)[C@@H]3CC[C@H]2C(=O)N1c1ccc(F)cc1F
inactive: Potency [1] | Potency [2] | Potency [3] | Potency [4] | Potency [5] | Potency [6]

COc1ccc2ccccc2c1-c1c(OC)ccc2ccccc12
inactive: Potency [1] | Potency [2] | Potency [3] | Potency [4] | Potency [5] | Potency [6]

COC(=O)[C@H](COC(C)(C)C)NC(=O)O[C@@H]1C(=O)c2cc(Br)ccc2O[C@H]1c1ccc2c(c1)OCO2
inactive: Potency [1] | Potency [2] | Potency [3] | Potency [4] | Potency [5] | Potency [6]

COC(=O)N[C@H](CC(C)=O)c1ccccc1
inactive: Potency [1] | Potency [2] | Potency [3] | Potency [4] | Potency [5] | Potency [6]

COc1ccc2c(c1)CO[C@H]([C@H](O)COC(C)=O)[C@H]2C=Cc1ccccc1
inactive: Potency [1] | Potency [2] | Potency [3] | Potency [4] | Potency [5] | Potency [6]

COC(=O)CC=C[C@@H](C)[C@H](NC(=O)OCC(Cl)(Cl)Cl)c1cccc(OC)c1
inactive: Potency [1] | Potency [2] | Potency [3] | Potency [4] | Potency [5] | Potency [6]

COCCN1C=C2C(=O)C(C)(OC(=O)C3CCCC3)C(=O)C=C2C=C1c1ccsc1 (centres undefined)
inactive: Potency [1] | Potency [2] | Potency [3] | Potency [4] | Potency [5] | Potency [6]

CC(C)[C@@H](OCc1ccccc1)[C@H](C)C=NOC[C@@H](O)[C@H]1O[C@@H]2OC(C)(C)O[C@H]2[C@@H]1O
inactive: Potency [1] | Potency [2] | Potency [3] | Potency [4] | Potency [5] | Potency [6]

C=CCCN1C(=O)NC(c2ccccc2)C(C(C)=O)=C1C (centres undefined)
inactive: Potency [1] | Potency [2] | Potency [3] | Potency [4] | Potency [5] | Potency [6]

CC=CCCN1C=C(C(C)=O)C(c2ccccc2)NC1=O (centres undefined)
inactive: Potency [1] | Potency [2] | Potency [3] | Potency [4] | Potency [5] | Potency [6]

COCCN1C(=O)NC(c2cccc(C(F)(F)F)c2)C(C(=O)OC)=C1C (centres undefined)
inactive: Potency [1] | Potency [2] | Potency [3] | Potency [4] | Potency [5] | Potency [6]

CCCCCCCc1cc2ccccc2c(=O)o1
inactive: Potency [1] | Potency [2] | Potency [3] | Potency [4] | Potency [5] | Potency [6]

COC(=O)C1=C2C=CCCN2C(=O)NC1c1ccccc1 (centres undefined)
inactive: Potency [1] | Potency [2] | Potency [3] | Potency [4] | Potency [5] | Potency [6]

CCN1C(=S)NC(c2ccccc2)C(C(=O)OC)=C1C (centres undefined)
inactive: Potency [1] | Potency [2] | Potency [3] | Potency [4] | Potency [5] | Potency [6]

CCN1C(=O)NC(c2cccc(C(F)(F)F)c2)C(C(C)=O)=C1C (centres undefined)
inactive: Potency [1] | Potency [2] | Potency [3] | Potency [4] | Potency [5] | Potency [6]

CCOC(=O)CN1C(=O)N(CC)C(C)=C(C(=O)OC)C1c1ccccc1 (centres undefined)
inactive: Potency [1] | Potency [2] | Potency [3] | Potency [4] | Potency [5] | Potency [6]

CC1(OC(=O)C2CCCC2)C(=O)C=C2C=C(c3ccsc3)OC=C2C1=O (centres undefined)
inactive: Potency [1] | Potency [2] | Potency [3] | Potency [4] | Potency [5] | Potency [6]

C=CCN1C(=O)[C@@]2(CC(C)=CC[C@@H](C)O2)c2c(Br)cccc21
inactive: Potency [1] | Potency [2] | Potency [3] | Potency [4] | Potency [5] | Potency [6]

CC(=O)OC[C@H]1O[C@H](CC=NO[C@@H](C)c2cn([C@H](CO)Cc3ccccc3)nn2)C=C[C@@H]1OC(C)=O
inactive: Potency [1] | Potency [2] | Potency [3] | Potency [4] | Potency [5] | Potency [6]

C[C@H]1[C@@H]2O[C@H]2CCO[C@H]1c1cccc(Br)c1
inactive: Potency [1] | Potency [2] | Potency [3] | Potency [4] | Potency [5] | Potency [6]

Cc1cccc(C)c1Nc1oc(-c2ccccc2)nc1-c1ccccc1
inactive: Potency [1] | Potency [2] | Potency [3] | Potency [4] | Potency [5] | Potency [6]

COC(=O)CC=C[C@H](C)[C@@H](NC(=O)C(F)(F)F)c1ccccc1Br
inactive: Potency [1] | Potency [2] | Potency [3] | Potency [4] | Potency [5] | Potency [6]

CC(=O)C1=C(C)N(Cc2ccccc2)C(=O)NC1c1cccs1 (centres undefined)
inactive: Potency [1] | Potency [2] | Potency [3] | Potency [4] | Potency [5] | Potency [6]

CC(=O)OC[C@H]1O[C@H](CC=NO[C@H](C)c2cn([C@@H]3COC[C@@H]3O)nn2)C=C[C@@H]1OC(C)=O
inactive: Potency [1] | Potency [2] | Potency [3] | Potency [4] | Potency [5] | Potency [6]

CC12C=C(C=CC=Cc3ccco3)C(C)(C1)C(C=Cc1ccco1)CC2=O (centres undefined)
inactive: Potency [1] | Potency [2] | Potency [3] | Potency [4] | Potency [5] | Potency [6]

COC(=O)C1=C(C(=O)OC)[C@@H]2Nc3ccccc3[C@@]23C[C@@H](C(=O)OC)N(C(=O)NC(C)(C)C)C3=N1
inactive: Potency [1] | Potency [2] | Potency [3] | Potency [4] | Potency [5] | Potency [6]

C[C@@H]1NC(=O)[C@@H](C)COC(=O)[C@H](C)NC(=O)[C@@H](C)COC1=O
inactive: Potency [1] | Potency [2] | Potency [3] | Potency [4] | Potency [5] | Potency [6]

CCO[C@@H]1C[C@@]1(C=C[C@@H](C)[C@H](OC)c1ccccc1Br)C(=O)OC
inactive: Potency [1] | Potency [2] | Potency [3] | Potency [4] | Potency [5] | Potency [6]

COC(=O)c1ccc(CN2C(=O)[C@]3(OCCC=C[C@@H]3C)c3c(Br)cccc32)cc1
inactive: Potency [1] | Potency [2] | Potency [3] | Potency [4] | Potency [5] | Potency [6]

O=c1n(-c2ccccc2)c(=O)n2n1CC[C@@H]1C(=NOC[C@@H](O)COCc3ccco3)[C@H]3O[C@H]3[C@@H](O)[C@H]12
inactive: Potency [1] | Potency [2] | Potency [3] | Potency [4] | Potency [5] | Potency [6]

CC(=O)OC[C@H]1O[C@H](C#Cc2ccccc2)C=C[C@@H]1OC(C)=O
inactive: Potency [1] | Potency [2] | Potency [3] | Potency [4] | Potency [5] | Potency [6]

COC(=O)CC1c2ccccc2C(Cc2ccc(OC)cc2)=C(C)N1C(=O)OC (centres undefined)
inactive: Potency [1] | Potency [2] | Potency [3] | Potency [4] | Potency [5] | Potency [6]

COCC1=C(C(=O)OC)C(c2ccccc2)N(C(C)=O)C(=O)N1 (centres undefined)
inactive: Potency [1] | Potency [2] | Potency [3] | Potency [4] | Potency [5] | Potency [6]

COc1ccc(-c2nc(-c3ccccc3)oc2Nc2c(C)cccc2C)cc1
inactive: Potency [1] | Potency [2] | Potency [3] | Potency [4] | Potency [5] | Potency [6]

COC(=O)CC=C[C@@H](C)[C@@H](C=NOCC[C@@H]1C=C[C@H](OC(C)=O)[C@@H](COC(C)=O)O1)NS(=O)(=O)c1ccc(C)cc1
inactive: Potency [1] | Potency [2] | Potency [3] | Potency [4] | Potency [5] | Potency [6]

CCCCC1=CC2=C(c3ccco3)C(=O)C(C)(OC(=O)c3ccc(OC)cc3)C(=O)C2=CN1Cc1ccc(OC)cc1 (centres undefined)
inactive: activity, negative = inhibition [1] 1.26% [at 1.12 µM] | Potency [2] | Potency [3] | Potency [4] | Potency [5] | Potency [6]

Cc1ccc(S(=O)(=O)OC[C@@H]2CN3[C@H](c4ccc(Br)cc4)[C@H](C)CC[C@H]3C(=O)O2)cc1
inactive: Potency [1] | Potency [2] | Potency [3] | Potency [4] | Potency [5] | Potency [6]

C[C@H]1CC[C@H]2C(=O)O[C@H](CO)CN2[C@H]1c1ccc(Br)cc1
inactive: Potency [1] | Potency [2] | Potency [3] | Potency [4] | Potency [5] | Potency [6]

CC=COC(=O)N[C@@H](c1ccccc1)[C@]1(C(C)=O)CCOC1=O
inactive: Potency [1] | Potency [2] | Potency [3] | Potency [4] | Potency [5] | Potency [6]

C=C(CCN1C=C(C(=O)OCC)C(c2ccccc2)NC1=O)c1ccccc1 (centres undefined)
inactive: Potency [1] | Potency [2] | Potency [3] | Potency [4] | Potency [5] | Potency [6]

C=C(CCN1C=C(C(C)=O)C(c2ccccc2)NC1=O)c1ccccc1 (centres undefined)
inactive: Potency [1] | Potency [2] | Potency [3] | Potency [4] | Potency [5] | Potency [6]

C=CCC(O)(C#Cc1ccccc1)c1ccccc1 (centres undefined)
inactive: Potency [1] | Potency [2] | Potency [3] | Potency [4] | Potency [5] | Potency [6]

COC(=O)N1C2CC3(C)CC(=O)CC1(C)C3c1ccccc12 (centres undefined)
inactive: Potency [1] | Potency [2] | Potency [3] | Potency [4] | Potency [5] | Potency [6]

CCOC(=O)OC[C@H]1O[C@H](C#Cc2ccc(F)cc2F)C=C[C@H]1OC(=O)OCC
inactive: Potency [1] | Potency [2] | Potency [3] | Potency [4] | Potency [5] | Potency [6]

CCCC[C@]12Cc3c(ccc4ccccc34)[C@H](O1)c1c(cc(C)oc1=O)O2
inactive: Potency [1] | Potency [2] | Potency [3] | Potency [4] | Potency [5] | Potency [6]

COC(=O)C(C(C)=O)[C@@H](NC(=O)OC(C)(C)C)c1ccccc1 (some centres undefined)
inactive: Potency [1] | Potency [2] | Potency [3] | Potency [4] | Potency [5] | Potency [6]

CCN1C(=NCCc2cccnc2)N[C@H](CCc2ccccc2)[C@H](C(=O)OC)[C@H]1C
inactive: Potency [1] | Potency [2] | Potency [3] | Potency [4] | Potency [5] | Potency [6]

COC(=O)CC=C[C@@H](C)[C@@H](C=NO[C@@H](C)c1cn([C@H](CO)Cc2ccccc2)nn1)NS(=O)(=O)c1ccc(C)cc1
inactive: Potency [1] | Potency [2] | Potency [3] | Potency [4] | Potency [5] | Potency [6]

Cc1cc2c(nc1C)CCCN2CC(O)CN1CCN(C)CC1 (centres undefined)
inactive: Potency [1] | Potency [2] | Potency [3] | Potency [4] | Potency [5] | Potency [6]

COC(=O)[C@H](Cc1ccccc1)NC(=O)O[C@H]1C(=O)c2ccc(OC)cc2O[C@@H]1c1ccc2c(c1)OCO2
inactive: Potency [1] | Potency [2] | Potency [3] | Potency [4] | Potency [5] | Potency [6]

COC(=O)C1=C(C(=O)OC)[C@@H]2N(C)c3ccccc3[C@@]23CCC(=O)N(Cc2ccco2)C3=N1
inactive: Potency [1] | Potency [2] | Potency [3] | Potency [4] | Potency [5] | Potency [6]

C=CCN1c2ccccc2[C@]23CCC(=O)N(CC(=O)OC)C2=NC(C(=O)OC)=C(C(=O)OC)[C@H]13
inactive: Potency [1] | Potency [2] | Potency [3] | Potency [4] | Potency [5] | Potency [6]

C=CCNC(=O)N1CCc2nc(-c3ccccc3)c3c(c2C1)CO[C@@H](C)C3
inactive: activity, negative = inhibition [1] -1.14% [at 1.12 µM] | Potency [2] | Potency [3] | Potency [4] | Potency [5] | Potency [6]

C[C@@H]1C=CCCO[C@]12C(=O)N(Cc1ccc(F)cc1)c1cccc(Br)c12
inactive: Potency [1] | Potency [2] | Potency [3] | Potency [4] | Potency [5] | Potency [6]
